Test results published in PubChem BioAssay.
Activity calls are given as the source filed them.

Legend:
[1] = anti-His antibody binders, primary screen, artefact control for SMM control protein annotation, biochemical, small-molecule microarray, 635 nm fluorescence (AID 1128); conditions: anti-His Alexa647 antibody binding, higher = more signal;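 note: score merges feature fluorescence with signal-to-noise for each printed compound spot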
[2] = tested on: Human papillomavirus type 1a E7 protein (residues 1-88); test: HPV1a E7 small-molecule binders, primary screen, biochemical, small-molecule microarray, residues 1-88, 635 nm (AID 1129); conditions: small-molecule microarray binding, fluorescence 635 nm; higher = more signal
[3] = molecular target: Focal adhesion kinase 1 (Homo sapiens) (UniProt Q05397); test: small-molecule microarray binders of FAK, primary screen, biochemical, 635/667 nm fluorescence, BSA, DTT (AID 1130); conditions: PTK2 binding, 635 nm fluorescence, higher = more signal;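 note: composite of spot emission at 667 nm and signal to noise over triplicate slides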
Sequence of Focal adhesion kinase 1 (Homo sapiens) (Q05397 whole entry, looked up): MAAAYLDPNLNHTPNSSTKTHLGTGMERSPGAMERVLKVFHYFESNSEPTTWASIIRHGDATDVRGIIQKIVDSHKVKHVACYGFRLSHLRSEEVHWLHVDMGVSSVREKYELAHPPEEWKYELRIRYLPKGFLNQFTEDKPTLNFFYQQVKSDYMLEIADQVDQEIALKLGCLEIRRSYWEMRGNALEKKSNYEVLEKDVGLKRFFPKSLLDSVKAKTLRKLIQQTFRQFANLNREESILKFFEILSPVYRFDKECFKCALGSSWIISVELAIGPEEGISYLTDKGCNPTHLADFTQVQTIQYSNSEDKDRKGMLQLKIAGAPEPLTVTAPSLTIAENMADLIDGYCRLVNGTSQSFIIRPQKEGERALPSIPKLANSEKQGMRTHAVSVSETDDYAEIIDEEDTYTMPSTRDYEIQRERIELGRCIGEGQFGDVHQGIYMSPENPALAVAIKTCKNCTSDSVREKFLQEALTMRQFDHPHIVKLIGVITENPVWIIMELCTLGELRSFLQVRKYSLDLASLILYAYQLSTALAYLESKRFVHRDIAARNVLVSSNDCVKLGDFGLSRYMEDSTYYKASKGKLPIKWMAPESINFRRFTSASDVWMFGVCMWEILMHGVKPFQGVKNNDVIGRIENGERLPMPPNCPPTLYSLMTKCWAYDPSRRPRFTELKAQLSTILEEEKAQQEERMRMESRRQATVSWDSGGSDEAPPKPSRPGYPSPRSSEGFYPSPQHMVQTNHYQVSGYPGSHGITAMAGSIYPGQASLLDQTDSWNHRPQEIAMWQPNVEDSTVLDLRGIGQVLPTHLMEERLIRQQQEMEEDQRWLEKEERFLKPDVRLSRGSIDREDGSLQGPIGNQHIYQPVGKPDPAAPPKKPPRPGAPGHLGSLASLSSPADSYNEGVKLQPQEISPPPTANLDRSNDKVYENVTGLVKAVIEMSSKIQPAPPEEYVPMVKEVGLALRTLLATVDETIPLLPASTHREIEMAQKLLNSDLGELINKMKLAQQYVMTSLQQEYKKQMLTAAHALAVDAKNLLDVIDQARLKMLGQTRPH

[4] = tested on: Fibrinogen (Alexa647-labelled); test: fibrinogen binders on compound microarrays, profiling panel, artefact control for SMM control-protein annotation, biochemical, small-molecule microarray, 635/667 nm fluorescence (AID 1131); conditions: fibrinogen-A647 binding fluorescence, higher = more signal;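 note: z-score merges 667 nm fluorescence with per-spot signal-to-noise over triplicate slides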
[5] = molecular target: Follistatin (Homo sapiens) (UniProt P19883); test: follistatin binders on small-molecule microarrays, primary screen, biochemical, small-molecule microarray, 635/667 nm fluorescence (AID 1132); conditions: FST binding, 635 nm fluorescence, higher = more signal
Sequence of Follistatin (Homo sapiens) (P19883 whole entry, looked up): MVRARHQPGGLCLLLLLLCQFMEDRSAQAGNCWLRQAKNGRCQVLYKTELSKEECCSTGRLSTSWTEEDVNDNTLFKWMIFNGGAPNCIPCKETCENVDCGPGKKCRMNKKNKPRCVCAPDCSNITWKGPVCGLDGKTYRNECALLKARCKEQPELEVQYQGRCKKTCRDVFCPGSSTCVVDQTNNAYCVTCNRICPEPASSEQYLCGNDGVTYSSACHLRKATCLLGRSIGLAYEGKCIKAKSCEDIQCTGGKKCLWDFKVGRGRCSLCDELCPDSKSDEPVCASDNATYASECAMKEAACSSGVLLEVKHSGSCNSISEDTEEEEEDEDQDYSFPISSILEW

[6] = molecular target: Fibroblast growth factor 2 (Homo sapiens) (UniProt P09038); test: FGF2 binders on small-molecule microarrays, primary screen, biochemical, small-molecule microarray, 635/667 nm fluorescence (AID 1133); conditions: small-molecule microarray binding, FGF2, fluorescence 635/667; higher = more signal
Sequence of Fibroblast growth factor 2 (Homo sapiens) (P09038 whole entry, looked up): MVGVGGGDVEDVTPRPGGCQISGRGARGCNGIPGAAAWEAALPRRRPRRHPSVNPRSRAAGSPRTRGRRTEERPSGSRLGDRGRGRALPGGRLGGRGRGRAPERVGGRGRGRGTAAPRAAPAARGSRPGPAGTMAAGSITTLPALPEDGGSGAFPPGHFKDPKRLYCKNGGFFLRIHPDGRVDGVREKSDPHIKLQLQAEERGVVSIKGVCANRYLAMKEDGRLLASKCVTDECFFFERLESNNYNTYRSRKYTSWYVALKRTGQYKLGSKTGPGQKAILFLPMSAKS

[7] = mitochondrial membrane potential change in A549 cells, profiling panel, cell-based, JC-1 fluorescence, basal, 24 h, 100 nL (AID 1138); conditions: higher = more signal;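 note: A549 lung adenocarcinoma cells under basal conditions with no added stimulus; test concentration not given here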
[8] = tested on: Lefty1; test: Lefty1 binders on small-molecule microarrays, primary screen, biochemical, small-molecule microarray, 635/667 nm fluorescence (AID 1139); conditions: small-molecule microarray binding, fluorescence 635/667; higher = more signal
[9] = tested on: wheat germ agglutinin (Triticum aestivum), Alexa647-labelled; test: wheat germ agglutinin binders on compound microarrays, profiling panel, artefact control for SMM control-protein annotation, biochemical, small-molecule microarray, 635/667 nm fluorescence (AID 1140); conditions: WGA-A647 binding, 635 nm fluorescence, higher = more signal;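 note: score merges 667 nm feature emission with signal to noise over triplicate slides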
[10] = molecular target: Luciferin 4-monooxygenase (Photinus pyralis) (UniProt P08659); test: firefly luciferase enzyme inhibitors, primary screen, biochemical, luminescence, purified enzyme, 2006 set (AID 1141); conditions: SteadyGlo luminescence, 30 min, higher = more signal, called active from +8 up or from −8 down;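 note: cell-free assay with purified firefly luciferase at 100 ng per well in PBS; test concentration not given here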
Sequence of Luciferin 4-monooxygenase (Photinus pyralis) (P08659 whole entry, looked up): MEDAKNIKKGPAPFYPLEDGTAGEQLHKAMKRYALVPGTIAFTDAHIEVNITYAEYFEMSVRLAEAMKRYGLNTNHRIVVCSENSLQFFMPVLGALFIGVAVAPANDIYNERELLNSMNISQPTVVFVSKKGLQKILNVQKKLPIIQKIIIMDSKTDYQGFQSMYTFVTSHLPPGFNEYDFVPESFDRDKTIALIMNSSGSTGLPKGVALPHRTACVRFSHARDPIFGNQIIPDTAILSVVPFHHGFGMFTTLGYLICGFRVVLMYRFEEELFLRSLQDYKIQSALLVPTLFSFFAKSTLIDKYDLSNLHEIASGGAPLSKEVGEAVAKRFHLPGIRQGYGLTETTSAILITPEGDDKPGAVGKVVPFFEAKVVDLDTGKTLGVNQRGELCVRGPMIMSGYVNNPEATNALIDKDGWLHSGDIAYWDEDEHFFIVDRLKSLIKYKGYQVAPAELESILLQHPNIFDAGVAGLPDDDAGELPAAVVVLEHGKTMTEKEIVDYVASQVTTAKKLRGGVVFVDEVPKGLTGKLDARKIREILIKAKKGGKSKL

[11] = tested on: Wnt5a (protein binding on small-molecule microarray); test: Wnt5a binders on small-molecule microarray, primary screen, biophysical, 635/667 nm fluorescence (AID 1142); conditions: 635 nm fluorescence, higher = more signal;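 note: fluorescence read at 667 nm with signal to noise per printed feature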
[12] = cell viability in Huh7 cells, primary screen, cytotoxicity control for HCV replication inhibitor project, CellTiter-Glo luminescence, basal, 48 h (AID 1143); conditions: Huh7 HCV replicon, higher = more signal, called active from +8 up or from −8 down;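 note: Huh7 hepatoma cells carrying a hepatitis C replication reporter with no stimulus; test concentration not given here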
[13] = CREB reporter modulators without forskolin, primary screen, cell-based, PC12, CRE-LacZ reporter, unstimulated (AID 1145); conditions: no forskolin, luminescence, 4.5 h, higher = more signal, called active from +8 up or from −8 down
[14] = CREB reporter modulators under forskolin, primary screen, cell-based, PC12, CRE-LacZ reporter, forskolin-stimulated (AID 1146); conditions: luminescence, 4.5 h, higher = more signal, called active from +8 up or from −8 down;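 note: PC12 cells with 6xCRE LacZ reporter stimulated by forskolin 10 µM; beta-galactosidase reporter signal reflecting CREB driven transcription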
[15] = molecular target: Streptavidin (Streptomyces avidinii) (UniProt P22629); test: streptavidin binders on small-molecule microarray, primary screen, artefact control for SMM compound annotation, biophysical, 635/667 nm fluorescence (AID 1147); conditions: streptavidin binding, higher = more signal;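 note: signal reflects streptavidin binding to arrayed compounds as a control protein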
Sequence of Streptavidin (Streptomyces avidinii) (P22629 whole entry, looked up): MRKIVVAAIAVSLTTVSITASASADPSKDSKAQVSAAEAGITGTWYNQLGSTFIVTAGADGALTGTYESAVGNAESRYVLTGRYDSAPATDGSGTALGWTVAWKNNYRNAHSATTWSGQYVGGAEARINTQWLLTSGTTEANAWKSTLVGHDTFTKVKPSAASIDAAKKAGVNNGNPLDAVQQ

[16] = small-molecule binders of probe aInhba, primary screen, biochemical, small-molecule microarray, 635/667 nm fluorescence (AID 1148); conditions: higher = more signal;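 note: score merges 667nm spot fluorescence with signal-to-noise for antibody binding to printed compounds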
[17] = molecular target: Torsin-1A (Homo sapiens) (UniProt O14656); test: torsin A binders from cell lysate, primary screen, small-molecule microarray, wild-type, 635/667 nm (AID 1149); conditions: COS7 hTOR1A-WT lysate, 635 nm fluorescence, higher = more signal
Sequence of Torsin-1A (Homo sapiens) (O14656 whole entry, looked up): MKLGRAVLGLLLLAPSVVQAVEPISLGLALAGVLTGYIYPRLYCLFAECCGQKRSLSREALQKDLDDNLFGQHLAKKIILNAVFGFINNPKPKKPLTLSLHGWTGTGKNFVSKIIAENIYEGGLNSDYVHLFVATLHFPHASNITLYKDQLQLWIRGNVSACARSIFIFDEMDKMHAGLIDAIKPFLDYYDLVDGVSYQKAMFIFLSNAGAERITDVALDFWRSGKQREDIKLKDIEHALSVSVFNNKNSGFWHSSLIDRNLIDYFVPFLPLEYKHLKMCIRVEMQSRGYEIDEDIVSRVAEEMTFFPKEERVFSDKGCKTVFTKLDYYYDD

[18] = molecular target: Torsin-1A (Homo sapiens) (UniProt O14656); test: small-molecule binders of mutant TOR1A in lysate, primary screen, cell lysate, small-molecule microarray, COS7 lysate, 635/667 nm fluorescence (AID 1150); conditions: COS7 hTOR1A mutant lysate, 635 nm fluorescence, higher = more signal;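 note: score pools 667 nm emission and signal to noise measuring lysate protein binding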
[19] = tested on: Sonic hedgehog protein (Shh); test: small-molecule binders of Shh protein, primary screen, biochemical, small-molecule microarray, 635/667 nm fluorescence (AID 1151); conditions: small-molecule microarray binding, 635 nm fluorescence; higher = more signal;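 note: Shh protein binding to compounds spotted on small-molecule microarray slides; score combines spot fluorescence intensity with signal-to-noise across triplicate slides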

| Structure (SMILES) | composite z-score [1] | composite z-score [2] | composite z-score [3] | composite z-score [4] | composite z-score [5] | composite z-score [6] | z-score [7] | composite z-score [8] | composite z-score [9] | z-score [10] | composite z-score [11] | z-score [12] | z-score [13] | z-score [14] | composite z-score [15] | composite z-score [16] | composite z-score [17] | composite z-score [18] | composite z-score [19] |
| --- | --- | --- | --- | --- | --- | --- | --- | --- | --- | --- | --- | --- | --- | --- | --- | --- | --- | --- | --- |
| CC/C=C/C(=O)N(C[C@@H]1CCCO1)[C@@H]1CC(C(=O)NCCO)=C[C@H](Oc2c(I)cc(CO)cc2OC)[C@H]1O | 0.224 | 0.164 | 0.303 | 0.217 | -0.227 | -0.273 | 1.91 | 0.0903 | 0.701 | -1.47 (inactive) | -0.0308 | -1.97 (inactive) | 0.858 (inactive) | -2.41 (inactive) | -0.0512 | -0.128 | 0.553 | 0.267 | 0.239 |
| C=CCc1cccc([C@H]2N[C@H](C(=O)O)CC[C@@H]2C)c1 | 0.7 | 0.297 | 1.34 | 0.172 | 0.648 | 0.972 | 0.809 | 0.825 | -0.173 | -0.42 (inactive) | 0.023 | 0.0815 (inactive) | 1.46 (inactive) | -0.675 (inactive) | -0.0599 | -0.101 | 0.352 | 0.122 | 1.54 |
| C=CC[C@]1(C(=O)O)N=C(c2ccc(OCCCO)cc2)O[C@H]1c1ccccc1 | 0.254 | -0.531 | -0.231 | 0.243 | -0.367 | -0.503 | -0.124 | -1.09 | 1.25 | -1.8 (inactive) | -0.0903 | -0.551 (inactive) | 1.38 (inactive) | -1.04 (inactive) | 0.0596 | -0.0471 | -0.753 | -0.0649 | -0.712 |
| C=CCC1=C[C@H]2[C@H]([C@@H]3C=C[C@]2(CC=C)C(=O)[C@]32CO2)[C@@]2(CO2)C1=O | -0.131 | -1.2 | -0.263 | -0.571 | 1.45 | 1.45 | 1.84 | 1.58 | -0.0818 | -1.01 (inactive) | 0.123 | -3.26 (inactive) | 2.21 (inactive) | 1.62 (inactive) | 0.843 | -0.0021 | 0.919 | -0.0031 | 2.11 |
| C[N+](C)(C)CCCC[C@@H]1NC(=O)[C@H]2C[C@@H](C(=O)NCc3ccc(F)cc3)[C@@H](c3cccc(OCCO)c3)N2C1=O | 1.02 | 0.431 | 1.05 | 0.14 | 1.46 | 1.85 | 1.3 | 1.07 | 0.0979 | -0.908 (inactive) | 0.141 | -0.533 (inactive) | 1.23 (inactive) | -0.396 (inactive) | -0.326 | -0.0963 | 0.55 | 1.07 | 1.4 |
| C[C@@H]1CC[C@H]2C(=O)N3CCC[C@H]3C(=O)N2[C@H]1c1ccc(Br)cc1 | 0.136 | -0.366 | 0.335 | 0.0658 | 0.162 | 0.36 | 1.68 | 0.724 | -0.169 | -1.02 (inactive) | 0.12 | -0.184 (inactive) | 1.1 (inactive) | -0.0739 (inactive) | 1.98 | -0.0986 | 0.529 | 0.492 | -0.0312 |
| C=C(/C(=C/C[C@@H](OC(=O)c1ccncc1)c1ccc(CO)o1)c1cnc2ccccc2c1)C(C)C | 1.73 | 0.969 | 0.462 | 0.954 | 1.32 | 1.07 | 0.313 | 0.949 | 1.4 | -4.43 (inactive) | 0.117 | -1.35 (inactive) | 2.21 (inactive) | -0.42 (inactive) | 1.72 | 0.0464 | 0.165 | 0.475 | 1.15 |
| C=C(CCCC)C(=O)CC[C@@H](OC(=O)c1cccnc1)c1cccc(OCCO)c1 | 0.419 | -0.411 | 0.533 | 0.314 | 0.674 | 1.14 | 3.35 | 0.779 | 0.59 | -3.06 (inactive) | 0.38 | -1.85 (inactive) | 17.7 (active) | -0.315 (inactive) | -0.0743 | -0.0762 | 1.08 | 0.0906 | 1.17 |
| O=C(CS)NCCCCCNC(=O)[C@H]1C[C@H]2C(=O)N[C@@H](Cc3ccccc3)C(=O)N2[C@H]1c1ccc(O)cc1 | 1.58 | 1.06 | 0.485 | 0.948 | 1.43 | 1.14 | -0.586 | 0.854 | 1.21 | -2.91 (inactive) | 0.252 | -0.164 (inactive) | -0.809 (inactive) | -0.819 (inactive) | 0.0842 | 0.0018 | 1.04 | 0.746 | 2.09 |
| C=CC[C@@]1(C(=O)N2CCOCC2)N=C(c2ccc(OCCCO)cc2)O[C@@H]1c1ccccc1 | 0.805 | 1.19 | 1.57 | -0.0135 | -0.338 | -0.355 | 1.89 | -1.02 | 0.868 | -0.871 (inactive) | -0.0454 | -1.33 (inactive) | 0.437 (inactive) | -0.354 (inactive) | -0.0392 | -0.151 | 0.0827 | 1.2 | -0.571 |
